Data taken from PubChem BioAssay AID1159580 (chemical genetic matrix, 2015).
Screen size: about 5,500 compounds; about 2,000 (36%) were called active. Inconclusive results (about 18%) are left out. No stated cut-off is given here; in the data, active means normalized growth mostly below about 0.91 (no sharp cut-off); inconclusive means no clear call, values can overlap the other calls; inactive means mostly above about 0.92. The list shows a part of the results.

Test: chemical genetic growth profiling, strain panel (AID 1159580);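 further: tested at 20 µM; growth read once vehicle control cultures reached saturation at 30 °C; 1 = growth at the plate median or of vehicle wells; lower values mean less growth of the strain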
Conditions: S. cerevisiae deletion strains, growth OD

Measured: normalized growth

O=C(Nc1ccc(C(=O)O)c(O)c1)c1ccccc1
inactive: locus YAL021C, strain ccr4, active compounds read low 0.968 | locus YAL026C, strain drs2, active compounds read low 0.982 | locus YAL030W, strain snc1, active compounds read low 0.952 | locus YBL061C, strain skt5, active compounds read low 0.977 | locus YBR009C, strain hhf1, active compounds read low 0.97 | locus YBR023C, strain chs3, active compounds read low 0.991 | locus YBR171W, strain sec66, active compounds read low 0.968 | locus YBR231C, strain swc5, active compounds read low 0.972 | locus YBR279W, strain paf1, active compounds read low 0.989 | locus YCL011C, strain gbp2, active compounds read low 0.979 | locus YCL016C, strain dcc1, active compounds read low 0.979 | locus YCL061C, strain MRC1, active compounds read low 0.989 | locus YCL069W, strain vba3, active compounds read low 0.987 | locus YCR088W, strain abp1, active compounds read low 0.987 | locus YDL005C, strain med2, active compounds read low 0.978 | locus YDL040C, strain nat1, active compounds read low 0.976 | locus YDR001C, strain nth1, active compounds read low 0.964 | locus YDR069C, strain doa4, active compounds read low 0.974 | locus YDR137W, strain rgp1, active compounds read low 0.916 | locus YDR159W, strain sac3, active compounds read low 0.985 | locus YDR195W, strain ref2 0.952 | locus YDR297W, strain sur2, active compounds read low 0.976 | locus YDR334W, strain swr1, active compounds read low 0.942 | locus YDR335W, strain msn5, active compounds read low 0.972 | locus YDR392W, strain spt3, active compounds read low 0.986 | locus YEL003W, strain gim4, active compounds read low 0.974 | locus YEL037C, strain rad23, active compounds read low 0.992 | locus YEL061C, strain CIN8 (second series), active compounds read low 0.976 | locus YER015W, strain faa2, active compounds read low 0.968 | locus YER016W, strain bim1, active compounds read low 0.979 | locus YER111C, strain swi4, active compounds read low 0.992 | locus YER155C, strain BEM2 (second series), active compounds read low 0.967 | locus YFR010W, strain ubp6, active compounds read low 0.963 | locus YGL167C, strain pmr1, active compounds read low 0.989 | locus YGL173C, strain kem1, active compounds read low 0.967 | locus YGL227W, strain vid30, active compounds read low 0.974 | locus YGL240W, strain doc1, active compounds read low 0.977 | locus YGL253W, strain hxk2, active compounds read low 0.986 | locus YHR013C, strain ard1, active compounds read low 0.962 | locus YHR027C, strain rpn1, active compounds read low 0.964 | locus YHR030C, strain SLT2, active compounds read low 0.937 | locus YHR079C, strain IRE1, active compounds read low 0.939 | locus YHR142W, strain chs7, active compounds read low 0.968 | locus YJL092W, strain hpr5, active compounds read low 0.999 | locus YJL095W, strain BCK1 (second series), active compounds read low 0.981 | locus YJL095W, strain BCK1, active compounds read low 0.976 | locus YJL115W, strain asf1, active compounds read low 0.974 | locus YJL129C, strain trk1, active compounds read low 0.999 | locus YJL154C, strain vps35, active compounds read low 0.965 | locus YJL164C, strain tpk1, active compounds read low 0.983 | locus YJL166W, strain qcr8, active compounds read low 0.973 | locus YJL187C, strain SWE1, active compounds read low 0.984 | locus YJR066W, strain TOR1, active compounds read low 0.908 | locus YKL160W, strain elf1, active compounds read low 0.981 | locus YKR026C, strain gcn3, active compounds read low 0.99 | locus YKR091W, strain srl3, active compounds read low 0.984 | locus YLL001W, strain dnm1, active compounds read low 0.983 | locus YLL026W, active compounds read low 0.958 | locus YLL041C, strain sdh2, active compounds read low 0.979 | locus YLR027C, strain aat2, active compounds read low 0.968 | locus YLR113W, strain HOG1, active compounds read low 0.974 | locus YLR221C, strain rsa3, active compounds read low 0.984 | locus YLR258W, strain gsy2, active compounds read low 0.987 | locus YLR262C, strain YPT6 (second series), active compounds read low 0.938 | locus YLR320W, strain mms22, active compounds read low 0.973 | locus YLR342W, strain FKS1, active compounds read low 0.978 | locus YLR357W, strain rsc2, active compounds read low 1 | locus YLR370C, strain arc18, active compounds read low 0.975 | locus YLR384C, strain iki3, active compounds read low 0.962 | locus YML120C, strain ndi1, active compounds read low 0.986 | locus YMR058W, strain fet3, active compounds read low 0.984 | locus YMR125W, strain sto1, active compounds read low 0.984 | locus YMR129W, active compounds read low 0.989 | locus YMR205C, strain PFK2, active compounds read low 0.969 | locus YMR231W, strain pep5, active compounds read low 0.984 | locus YNL071W, strain lat1, active compounds read low 0.978 | locus YNL183C, strain NPR1, active compounds read low 0.92 | locus YNL209W, strain ssb2, active compounds read low 0.957 | locus YNL248C, strain rpa49, active compounds read low 0.986 | locus YNL322C, strain KRE1 (second series), active compounds read low 0.97 | locus YNR049C, strain mso1, active compounds read low 0.967 | locus YOR001W, strain rrp6, active compounds read low 0.982 | locus YOR070C, strain gyp1, active compounds read low 0.976 | locus YOR080W, strain dia2, active compounds read low 0.975 | locus YOR083W, strain WHI5, active compounds read low 0.984 | locus YOR106W, strain vam3, active compounds read low 0.989 | locus YOR231W, strain MKK1, active compounds read low 0.941 | locus YOR265W, strain rbl2, active compounds read low 0.988 | locus YOR270C, strain vph1, active compounds read low 0.972 | locus YOR290C, strain snf2, active compounds read low 0.99 | locus YPL051W, strain arl3, active compounds read low 0.981 | locus YPL078C, strain atp4, active compounds read low 0.97 | locus YPL106C, strain sse1, active compounds read low 0.918 | locus YPL240C, strain hsp82, active compounds read low 0.982 | locus YPL256C, strain CLN2, active compounds read low 0.963
